Compound activity: PubChem BioAssay, National Center for Advancing Translational Sciences (NCATS)
An excerpt weighted towards active compounds, which were near 6.9% of everything screened.
MCF10A rerep: inducers of DNA re-replication in MCF 10A breast cells; MCF 10A DNA re-replication, Hoechst nuclear intensity, 48 h; Potency, µM (doses to about 46.1 µM), for the others: at the top dose activity, positive = re-replication, hits mostly activators; 350,000 compounds, 2.9% hits; AID 624296; also: potency is read from the fitted curve at half-maximal effect; % of control where 0% means no effect; nearly all actives have a fitted effect of over 50% in size
Vif-APOBEC3F blk: inhibitors of Vif-A3F interaction | Potency, µM (titrated, usually from 46.1 µM), for inactives: at the top dose activity, negative = active | HeLa A3F-eYFP + Vif (tagged APOBEC3F with the HIV-1 protein that degrades it), YFP fluorescence increase | AID 602313 | 390,000 compounds, 0.2% hits; also: potency is read from the fitted curve at half-maximal effect; % of control where 0% means no effect; nearly all actives have a fitted effect of over 65% in size
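HeLa cells stably expressing Vif plus C-terminally eYFP-tagged A3F were seeded, incubated overnight at 37 deg C, dosed with compound, incubated overnight again at 37 deg C. Yellow fluorescence (Ex 488/Em 500-530) reported blocked Vif-mediated A3F-eYFP degradation.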
IL1B secr inh: blocks inflammasome-driven IL-1 beta release; THP-1 LPS/ATP IL-1B secretion, AlphaLISA, 16 h; hits give low values; activity change, % at 57.5 µM; 360,000 compounds, 4.7% hits; AID 743279; in the data active = activity change below about -50%; inconclusive = mostly about -30% to -49%; also: % is scaled to controls: 0 for no effect and ±100 for the full control effect
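Secreted IL-1B measured by AlphaLISA bead assay after 16 h compound exposure of THP-1 cells; compounds (final up to 57.5 uM) added 1 h before LPS (250 ng/mL) and ATP (1.25 mM) stimulation; lower signal means less secretion.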
SW480 rerep: inducers of DNA re-replication in SW480 colon cancer cells; SW480 DNA re-replication, Hoechst DNA content imaging, 48 h; Potency, µM (titrated, usually from 46.1 µM), for the others: at the highest dose re-replication activation, usual class: activators; 340,000 compounds, 1.8% hits; AID 624297; also: potency is read from the fitted curve at half-maximal effect; % of control where 0% means no effect; nearly all actives have a fitted effect of over 55% in size
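First, 250 cells per well were seeded. Next, compound or vehicle (23 nL) was pinned in, plates sat 48 hr at 37 C. Finally Hoechst was added for 40 min before fluorescence scanning.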
Vif-A3G inh: Vif-A3G binding inhibition. Q9HC16. HeLa A3G-eYFP + Vif (tagged APOBEC3G with the HIV-1 protein that degrades it), YFP fluorescence, overnight. Potency, µM (highest dose often 46.1 µM), for inactives: top-dose activity, negative = active, usual class: inhibitors. 410,000 compounds, 0.076% hits; also: potency is read from the fitted curve at half-maximal effect; % is scaled to controls: 0 for no effect and ±100 for the full control effect; nearly all actives have a fitted effect of over 60% in size
Target sequence (Q9HC16 whole entry, looked up): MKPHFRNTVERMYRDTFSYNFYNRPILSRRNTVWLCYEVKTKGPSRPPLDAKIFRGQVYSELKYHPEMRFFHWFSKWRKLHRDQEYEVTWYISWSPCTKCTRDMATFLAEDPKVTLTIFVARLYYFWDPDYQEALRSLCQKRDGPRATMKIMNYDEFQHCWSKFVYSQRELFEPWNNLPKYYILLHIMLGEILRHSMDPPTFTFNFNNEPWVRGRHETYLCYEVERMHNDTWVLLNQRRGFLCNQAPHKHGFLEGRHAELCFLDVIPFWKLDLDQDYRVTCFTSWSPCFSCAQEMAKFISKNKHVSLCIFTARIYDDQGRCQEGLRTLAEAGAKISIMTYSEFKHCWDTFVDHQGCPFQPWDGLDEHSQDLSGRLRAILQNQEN
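HeLa cells stably expressing Vif and C-terminally eYFP-tagged A3G, seeded overnight at 37 deg C, then exposed to compound by pintool overnight at 37 deg C. Rise in yellow fluorescence (Ex 488/Em 500-530, Acumen) marks blocked Vif-driven A3G degradation.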
Giardia killer: kills Giardia lamblia; Giardia lamblia trophozoite viability; activity change, % at 7.66 µM, hits read low; 340,000 compounds, 0.15% hits; AID 540267; in the data active = activity change below about -80%; inconclusive = between about -30% and that limit;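 also: parasites exposed to compound for two days anaerobically before the ATP read; % is scaled to controls: 0 for no effect and ±100 for the full control effect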
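Viability, read as ATP luminescence: trophozoites at 100 cells/well, compound added, 48 hrs anaerobic at 37 deg C, then 15-30 min room-temperature development before reading.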
* marks the source's active call; other numbers are inactive results; ? = inconclusive; / = no result given; ! = not active in a repeat; [ ] = remark or other dose. Unless noted, calls follow the shape of the dose curve; as a rule, active = well fitted curve in the direction sought with a large enough effect; inconclusive = small, poorly fitted or top-dose-only effect, or another doubt; inactive = no such curve, though single readings can be large; an effect the other way counts as inactive or inconclusive.

SMILES | MCF10A rerep | Vif-APOBEC3F blk | IL1B secr inh | SW480 rerep | Vif-A3G inh | Giardia killer
ClCCN(CCCl)c1ccc(-n2cnc3c(Cl)ncnc32)cc1 | 2.91µM* | 16.7% | -96.0* | 8.2µM* | -25.3% | -7.6
CCc1ccccc1N1C(=O)NC(=O)/C(=C\c2cc(C)n(C)c2C)C1=O | 24.5% | 16.3% | -2.5 | -1.3% | -2.9% | 2.7
CCOC(=O)C1(CCc2ccccc2)CCN(Cc2ccc3c(c2)OCCO3)CC1 | 6.7% | -3.6% | 8.2 | -101.7% | 2.3% | -23.3
CC(=O)OCC1=C(C(=O)O)N2C(=O)[C@@H](N)[C@@H]2SC1 | 1.8%[20.6 µM] | / | / | -6.5%[20.6 µM] | / | /
O=C1NC(=O)C(Nc2ccccc2)C(=O)N1 | 4.0% | 4.2% | 9.7 | -1.3% | 1.9% | 24.9
COc1ccc(-n2c(/C=C3\C(=O)Nc4ccccc43)nc3ccccc3c2=O)cc1 | 14.0% | -0.4% | -22.2 | 15.3% | 1.3% | 9.0
CCCCSc1nc2c(cnn2-c2ccccc2)c(=O)n1N | 16.3% | -8.4% | -50.5* | -2.8% | 0.2% | 11.9
COc1ccc(-c2ccc(OC)c(OC)c2OC)cc1 | 4.61µM* | -11.9% | 36.2 | 3.66µM* | ? | 2.6
Nc1ccc(CCN2CCN(c3cccc(C(F)(F)F)c3)CC2)cc1 | 1.2% | 0.4% | -9.8 | 0.4% | 1.3% | 49.1
Cc1ccc(NC(=O)Cn2cc(C(=O)c3ccccc3)c3ccccc32)cc1 | / | -2.0% | / | / | 6.5% | /
O=c1cccc2n1CC1CC2CN(Cc2c(Cl)cccc2Cl)C1 (configuration not stated) | 2.9% | -1.8% | -6.0 | 0.1% | -2.1% | 3.1
O=C1Nc2ccccc2/C1=C/c1cnc[nH]1 | ? | -12.8% | -25.1 | ? | 7.5% | -1.0
O=C1NCN(c2ccccc2)C12CCN(C(c1ccnc3ccccc13)c1nnnn1Cc1ccccc1)CC2 (configuration not stated) | / | / | -51.4* | / | -1.4% | /
CCCCN=C[C@]12CCC(O)CC1(O)CCC1[C@@H]2CC[C@]2(C)[C@H](C3C=CC(=O)O3)CCC12O (some centres not stated) | ? | 17.9% | -76.5* | 2.31µM* | -16.0% | -19.5
CC(=O)OCC12CC(OC(=O)CC(C)C)C(C)=CC1OC1C(O)C(OC(C)=O)C2(C)C12CO2 (configuration not stated) | ? | -22.8% | -83.2* | ? | -7.9% | ?
CC(CCl)OC(C)CCl (configuration not stated) | 2.1% | -2.0% | -1.5 | ? | 2.8% | -3.2
C[C@](O)(CS(=O)(=O)c1ccc(F)cc1)C(=O)Nc1ccc(C#N)c(C(F)(F)F)c1 | 7.1% | / | / | 2.4% | / | /
O=C(CN1CCOCC1)c1cccc([N+](=O)[O-])c1 | / | / | / | / | 2.4% | /
COC1=C(C)C(=O)c2c(c(COC(N)=O)c3n2C[C@@H]2[C@@H]3N2C)C1=O (some centres not stated) | / | / | / | / | 1.4% | /
Cc1ccc2c(c1)C1CN(C)CCC1N2C(=O)c1cccs1 (configuration not stated) | -4.2% | -7.3% | -7.8 | -6.9% | 0.6% | 23.0
S=C(NCCc1ccccc1)N1Cc2ccccc2-n2nncc2C1 | / | -1.4% | 51.8 | / | -5.5% | /
Cc1cc(N(CCCl)CCCl)ccc1C=Cc1ccncn1 | ? | 25.1µM* | -15.4 | ? | ? | -17.4
COc1ccc(C2=CC(c3ccc(OC)c(OC)c3)c3c(c4ccccc4oc3=O)O2)cc1OC (configuration not stated) | 2.91µM* | -8.4% | 17.4 | 13µM* | -31.5% | 4.9
NC1=C([N+](=O)[O-])C(c2ccc3c(c2)OCO3)c2c(c3ccccc3oc2=O)O1 (configuration not stated) | -2.1% | 4.0% | 13.9 | 3.4% | 5.0% | 6.2
CCn1ccnc1CN1CCCC(C(=O)c2cc(Cl)ccc2OC)C1 (configuration not stated) | -52.0% | ? | -75.2* | -6.3% | 1.0% | -0.4
SMILES | MCF10A rerep | Vif-APOBEC3F blk | IL1B secr inh | SW480 rerep | Vif-A3G inh | Giardia killer
Nc1ccc2nonc2c1[N+](=O)[O-] | -10.3% | ? | 8.1 | -30.9% | -6.9% | -11.2
O=[N+]([O-])c1ccc(N2CC2)c([N+](=O)[O-])c1 | -36.0% | 1.0% | -13.6 | -9.3% | -2.3% | ?
CCOC(=O)C1(CCOc2ccccc2)CCN(Cc2ccc(C)s2)CC1 | 20.2% | -22.0% | -96.3* | ? | 0.6% | 16.1
Cc1ccc2cc(CNCCc3ccccc3C)c(=O)[nH]c2c1 | 0.7% | -1.9% | -79.1* | -1.3% | 2.0% | -12.6
O=C(Oc1ccc2cc(Br)ccc2c1)N1CCCCCC1 | ? | / | / | 0.3% | / | /
CN(C(=O)Oc1ccc([N+](=O)[O-])cc1)c1ccccc1 | 8.2% | 3.2% | -56.1* | 0.1% | 0.6% | -4.6
Cc1c(C)n(O)c2ccc3nonc3c12 | 20.6µM* | -10.4% | / | ? | -3.2% | -14.7
C=CCNc1nnc(Sc2ncccc2[N+](=O)[O-])s1 | ? | 4.0% | -14.2 | ? | -7.4% | -1.6
C[C@H]1CC[C@@H]2[C@@H](C)[C@H]3C(C[C@H]4C5CC[C@H]6C[C@@H](O)CC[C@]6(C)C5CC[C@]34C)N2C1 (some centres not stated) | / | / | / | / | -2.4% | 11.9
CCc1ccccc1NC(=O)c1cccn(Cc2ccccc2F)c1=O | / | 5.9% | / | / | -2.3% | /
CN1CCN(c2ccccc2NC(=O)c2ccc(-c3ccc(Cl)c(Cl)c3)o2)CC1 | ? | 0.7% | -77.7* | ? | -7.2% | 2.3
CN(C(=O)CNC(=O)OCc1ccccc1)c1ccc(Br)cc1C(=O)c1ccccc1Cl | 8.2µM* | -0.7% | -8.5 | 11.6µM* | ? | 22.2
CCOC(=O)[C@]12Cc3c(cc(OC)c(OC)c3OC)[C@H]1N(C(C)C)C(=O)c1cc(OC)ccc12 | / | / | -113.3* | / | / | /
COC(=O)C[C@]1(C(=O)OC)CN(C#N)N(c2ccc(Cl)cc2)C12c1ccccc1-c1ccccc12 | 5.17µM* | 0.7% | -105.4* | ? | -24.1% | 9.1
N[C@@H](Cc1ccc(N(CCCl)CCCl)cc1)C(=O)O | ? | 3.0% | -5.6 | ? | 1.4% | 3.5
O=C(CCN1CC2CCC(CC2)C1)c1cccs1 | 10.3µM* | 7.3% | -29.1 | ? | -0.7% | -15.0
CCOc1cc(C2NCc3ccccc3-n3cccc32)ccc1O (configuration not stated) | 4.0% | -4.3% | -57.2* | -2.3% | -6.0% | -6.0
